Rows were chosen to be rich in hits. Some 2.4% of all compounds tested hit in one or more screens of this group.
D2 PAM-1 = positive allosteric modulators of human D2 dopamine receptor. AID 624464. DiscoveRx D2 beta-arrestin cells, luminescence, 90 min; 100% = 57 uM dopamine signal. hit rate 0.23% among 360,000. potentiation, % (test concentration not listed). P14416; in the data active means potentiation above about 50%; inconclusive means mostly about 30% to 49%
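PathHunter beta-arrestin assay in DiscoveRx D2 cells. Compounds were added with an EC20 of dopamine (50 nM final) for 90 min at 37 deg C. Luminescence was read 1 h after detection reagent, with 57 uM dopamine as the EC100 control.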
D2 ag-1 = agonists of human D2 dopamine receptor | P14416 | HEK293 T-REx D2 cells, calcium flux agonist mode | activation, % at 2 µM | hit rate 0.53% among 340,000 | AID 485358;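 active means activation over 3 SD above normal in the single-dose calcium agonist read, cut at about 30% in these data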; further: 0% is about no effect
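Tetracycline-induced HEK293 T-REx cells with force-coupled D2 receptor, plated overnight at 30 C, loaded with no-wash calcium dye. After a 10 s baseline, compound was pin-added and calcium flux read kinetically for 180 s; calcium rises flagged agonists.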
D2 antagonist = D2 dopamine receptor (human) antagonism | hit rate 2% among 340,000 | HEK293 TREx D2 cells, calcium flux, dopamine EC80 | AID 485344 | inhibition, % at 10 µM | P14416; in the data active means inhibition above about 30%; inactive means below that, where a call was filed; further: 0% is about no effect
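Antagonism is scored as inhibition of an EC80 dopamine-evoked calcium signal in a force-coupled, tetracycline-inducible HEK293 T-REx D2 line, with compound present 180 s before agonist.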
D2 ag-2 = agonists of human D2 dopamine receptor (beta-arrestin) | hit rate 0.084% among 360,000 | activation, % (concentration not given with the values) | P14416 | DiscoveRx PathHunter D2 beta-arrestin, luminescence, 90 min; 100% = 57 uM dopamine signal | AID 624465; in the data active means activation above about 40%; inconclusive means between about 15% and that limit
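Agonist mode: compounds alone added to overnight-plated D2 PathHunter cells for 90 min at 37 C, with 57 uM final dopamine (EC100) defining full response. Beta-arrestin recruitment detected by chemiluminescent reagent, read after 1 h at ambient temperature.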
D2 PAM-2 = positive allosteric modulators of human D2 dopamine receptor. P14416. HEK293 T-REx D2, calcium flux, EC20 dopamine potentiation. potentiation, % at 10 µM. hit rate 0.34% among 340,000. AID 485347;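 active means potentiation over 3 SD above the plate norm, cut at about 30% in these data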; further: 0% is about no effect
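Primary screen. Calcium kinetics in induced HEK293 T-REx D2 cells: compound pre-addition 180 s, EC20 dopamine, 180 s more.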
D3 ag = confirmation of human D3 dopamine receptor agonists, beta-arrestin. shares compounds with D2 ag-1. DiscoveRx D3 beta-arrestin cells, luminescence, 90 min. Potency, µM (top dose mostly 76.9 µM), for the others: at the highest dose activation, actives largely listed as activators. hit rate 4% among 2,300. AID 720506;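 further: potency means the concentration at half of the fitted maximal effect; 100% = dopamine control response; nearly all actives have a fitted effect of over 70% in size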
Target sequence (P35462 whole entry, looked up): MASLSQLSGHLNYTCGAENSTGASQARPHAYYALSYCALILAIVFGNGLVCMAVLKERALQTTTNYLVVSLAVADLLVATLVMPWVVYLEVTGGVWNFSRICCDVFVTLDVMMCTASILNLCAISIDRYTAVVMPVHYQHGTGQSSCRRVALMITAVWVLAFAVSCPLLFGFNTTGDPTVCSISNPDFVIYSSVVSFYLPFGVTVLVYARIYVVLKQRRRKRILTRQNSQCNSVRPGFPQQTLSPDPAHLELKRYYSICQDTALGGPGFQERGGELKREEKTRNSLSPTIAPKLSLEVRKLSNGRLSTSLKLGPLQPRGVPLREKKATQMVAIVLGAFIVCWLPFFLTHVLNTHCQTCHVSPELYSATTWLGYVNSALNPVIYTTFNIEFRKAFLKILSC
D2 ag-3 = activates human D2 dopamine receptor in D3 counterscreen. shares compounds with D2 ag-1. DiscoveRx PathHunter D2 beta-arrestin, luminescence, 90 min; response scale: percent relative to full dopamine signal. Potency, µM (series often up to 76.9 µM), inactives show top-dose activation, most hits filed as activators. hit rate 5.9% among 2,300. AID 720507; further: potency means the concentration at half of the fitted maximal effect; % of control where 0% means no effect; nearly all actives have a fitted effect of over 70% in size
* hit, by the source's call; ! = not active in a repeat. Unless noted, the call rests on the fitted dose curve; in most records, active means well fitted activation curve with a large enough effect; inconclusive means small, poorly fitted or top-dose-only effect; inactive means flat fitted curve, though single readings scatter.

`Cc1cccc(-n2ncc3c(Nc4ccc(Oc5ccc(Cl)cc5)cc4)ncnc32)c1` gave D2 ag-1 1 and D2 PAM-2 -11.
Screening CCc1nc2ccc(C(=O)NCc3ccc(OC)c(OC)c3)cc2nc1CC returned D2 PAM-2 -3.
Screening Oc1ccccc1N=Cc1c(O)ccc2ccccc12 returned D2 PAM-1 -7, D2 ag-1 24, D2 antagonist -2, D2 ag-2 8 and D2 PAM-2 15.
`CCOCCCNS(=O)(=O)c1ccc2c(c1)OCCO2` gave D2 PAM-1 -3, D2 ag-1 0, D2 antagonist -1, D2 ag-2 0 and D2 PAM-2 -1.
COc1ccc(NC(=S)N2CCN(c3ccccn3)CC2)cc1OC was read as D2 PAM-1 0, D2 ag-1 49*, D2 antagonist 2, D2 ag-2 2, D2 PAM-2 -13, D3 ag -5% and D2 ag-3 -3%.
Cc1ccc(N=Cc2c(O)c3ccccc3n(C)c2=O)cc1 was read as D2 PAM-1 -4, D2 ag-1 1, D2 antagonist 12, D2 ag-2 2 and D2 PAM-2 0.
Screening Cc1c(O)c(=O)ccn1C returned D2 PAM-1 6, D2 ag-1 57*!, D2 antagonist 31*!, D2 ag-2 -1, D2 PAM-2 -14, D3 ag 0% and D2 ag-3 -3%.
COCc1cc(=O)n2c([nH]c3ccccc32)c1C#N was read as D2 PAM-1 -1, D2 ag-1 0, D2 antagonist 37*, D2 ag-2 1, D2 PAM-2 10, D3 ag 22% and D2 ag-3 6%.
`COc1ccc(-c2nnc(SCC(=O)Oc3cc(C)ccc3C)o2)cc1` gave D2 ag-1 1 and D2 PAM-2 -2.
CCCCCn1c(S(=O)(=O)O)nc2ccccc21 was read as D2 PAM-1 3, D2 ag-1 0, D2 antagonist -11, D2 ag-2 0 and D2 PAM-2 -10.
For CCC(=O)N1CCc2cc(S(=O)(=O)CCC(=O)Nc3ccc(C)cn3)ccc21 the results were D2 PAM-1 0, D2 ag-1 57*, D2 antagonist 64*, D2 ag-2 3, D2 PAM-2 -20, D3 ag 6% and D2 ag-3 19%.
CCN1CC2=C(OC(N)=C(C#N)C2c2cccs2)/C(=C/c2cccs2)C1 (stereo not given) was read as D2 PAM-1 -28, D2 ag-2 -2, D3 ag 2% and D2 ag-3 0%.
For CC1CCN(S(=O)(=O)c2ccc3nc(NCc4ccccc4)ccc3c2)CC1 the results were D2 ag-1 0 and D2 PAM-2 4.
Screening CCOc1cc(CNCCSc2nnnn2-c2ccccc2)cc(Cl)c1OC returned D2 ag-1 -2 and D2 PAM-2 11.
Screening CC(=O)NC1CCCC(NC(C)=O)C1 (stereo not given) returned D2 PAM-1 -4 and D2 ag-2 1.
Cc1cccc(NC(=O)N2CCC(CN3CCCCCC3)CC2)c1C was read as D2 ag-1 0 and D2 PAM-2 4.
Screening OC(CSc1ccccc1Cl)CN1CCN(c2ccccc2F)CC1 (stereo not given) returned D2 PAM-1 20, D2 ag-1 63*, D2 antagonist 74*, D2 ag-2 inconclusive, D2 PAM-2 -17, D3 ag 45µM* and D2 ag-3 inconclusive.
N#CCN(C(=O)COC(=O)CCCNC(=O)c1ccc(Cl)cc1)c1ccccc1 was read as D2 PAM-1 -10, D2 ag-1 0, D2 antagonist -11, D2 ag-2 0, D2 PAM-2 2, D3 ag -3% and D2 ag-3 2%.
`CNC(=O)c1ccc(NC(=O)CC2SC(N3CCCC3)=NC2=O)cc1` (stereo not given) gave D2 PAM-1 11, D2 ag-1 0, D2 antagonist 39*, D2 ag-2 1, D2 PAM-2 -11, D3 ag -9% and D2 ag-3 -7%.
For NC(=O)C1CCN(CC(=O)c2c[nH]c3ccc(F)cc23)CC1 the results were D2 PAM-1 -12, D2 ag-1 -1, D2 antagonist -6, D2 ag-2 1 and D2 PAM-2 -3.
`O=C(CSc1nccn1-c1ccc(Cl)cc1)Nc1cccc2ccccc12` gave D2 ag-1 1 and D2 PAM-2 -9.
O=C(CCSCCC(=O)NCc1ccccc1)NCc1ccccc1 was read as D2 PAM-1 10, D2 ag-1 1, D2 antagonist 11, D2 ag-2 -2 and D2 PAM-2 0.
For COc1cc(Br)cc(CN2CCN(c3ncccn3)CC2)c1O the results were D2 PAM-1 81*, D2 ag-1 76*, D2 antagonist 74*, D2 ag-2 52*, D2 PAM-2 -18, D3 ag inconclusive and D2 ag-3 7.9µM*.
Screening CC(Nc1c[nH]c(=O)[nH]c1=O)c1ccccc1 (stereo not given) returned D2 PAM-1 -6, D2 ag-1 1, D2 antagonist 69*, D2 ag-2 0, D2 PAM-2 4, D3 ag 0% and D2 ag-3 0%.
COc1cccc(NC(=O)CN(C)C(=O)c2ccc3c(c2)C(=O)N(CCC(C)C)C3=O)c1 was read as D2 PAM-1 -1, D2 ag-1 0, D2 antagonist -14, D2 ag-2 2, D2 PAM-2 8, D3 ag 7% and D2 ag-3 3%.
For COc1ccc(-c2cc(=O)oc3cc(OCC(=O)NCCCn4ccnc4)ccc23)cc1 the results were D2 PAM-1 -19, D2 ag-1 -1, D2 antagonist -4, D2 ag-2 2 and D2 PAM-2 -2.

Bioassay records: PubChem BioAssay, National Center for Advancing Translational Sciences (NCATS)
